Measured values published in PubChem BioAssay (NCI).
About 79,000 compounds went through this panel and 15% of them were active in at least one assay; those are over-represented in the sample as a whole. The source made the active and inactive calls. No stated cut-off is given here; in the data, active means growth inhibition above about 70%; inactive means the rest.

Experiment: NCI Yeast Anticancer Drug Screen. Data for the wt2 strain (AID 169);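 further: 0% = growth of vehicle-treated yeast cultures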
Conditions: S. cerevisiae wt2 strain growth inhibition, active compounds read high
Procedure: Growth inhibition of yeast strains with defined genetic alterations is measured as a screen for potential anti-cancer activity. Selected strains with alterations in DNA damage repair or cell cycle control were exposed to compounds and growth inhibition was measured relative to vehicle treated controls. The strain used in this assay is wt2

Measured: growth inhibition

c1ccc2c(c1)sc1cc3ccncc3cc12
inactive: at 1.2 µM -4% | at 3.7 µM -2% | at 11.0 µM -3% | at 33.0 µM 10%
active: at 100.0 µM 91%

Cn1c(N)nc(-c2ccc(Cl)cc2)c1SSc1c(-c2ccc(Cl)cc2)nc(N)n1C
inactive: at 1.2 µM -1% | at 3.7 µM 1% | at 11.0 µM 20%
active: at 33.0 µM 71% | at 100.0 µM 99%

O=C1CSc2cc([N+](=O)[O-])ccc2N1
inactive: at 1.2 µM 19% | at 3.7 µM 23% | at 11.0 µM 14% | at 33.0 µM 21% | at 100.0 µM 4%

COc1cc2ccc(/C=C\[N+](=O)[O-])cc2cc1OC
active: at 33.0 µM 98% | at 100.0 µM 97%
inactive: at 1.2 µM -14% | at 3.7 µM 4% | at 11.0 µM 22%

Oc1ccc2ccccc2c1C(c1ccc(Cl)cc1)c1c(O)ccc2ccccc12
active: at 100.0 µM 80%
inactive: at 1.2 µM -22% | at 3.7 µM -36% | at 11.0 µM -20% | at 33.0 µM 16%

COC1=CC(=O)C(C2(OC(C)C)OC(=O)C(Cl)=C2Cl)=CC1=O (stereo not given)
active: at 11.0 µM 98% | at 33.0 µM 99% | at 100.0 µM 99%
inactive: at 1.2 µM -1% | at 3.7 µM 10%

CC(C)/C(Cl)=N\OC(=O)Nc1cccc(Cl)c1
inactive: at 1.2 µM -2% | at 3.7 µM -3% | at 11.0 µM -2% | at 33.0 µM -4% | at 100.0 µM 0%

Cc1ccc(S(=O)(=O)Oc2cc(Cl)c(Cl)cc2Cl)cc1
inactive: at 1.2 µM 1% | at 3.7 µM -9% | at 11.0 µM -14% | at 33.0 µM -9% | at 100.0 µM -8%
